Records with an inconclusive call do not appear. Active and inactive are the calls of the source. Calls come from the whole dose curve; as a rule, active = well fitted inhibition curve with a large enough effect; inconclusive = small, poorly fitted or top-dose-only effect; inactive = flat fitted curve, though single readings scatter.
What was measured:
CRL-7250 = normal cell line; test: Cytotoxic Profiling of Annotated Libraries Using Quantitative High-Throughput Screening (AID 1296008); conditions: Five cell lines viability, CellTiter-Glo ATP luminescence, 48-72 h; max response: hits give low values; for max response: % is set by controls: 0 for no effect and ±100 for the full control effect
How it was run: (§1)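 Cells exposed to compounds for 48 or 72 hr at 37 degrees Celsius. Viability read as ATP-coupled luminescence with CellTiter-Glo after 10 min at room temperature.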

HEK293 = test: as above; conditions: Five cell lines viability, CellTiter-Glo ATP luminescence, 48-72 h; max response: hits give low values
How it was run: as §1

HaCat [1] = test: as above; conditions: Five cell lines viability, CellTiter-Glo ATP luminescence, 48-72 h; max response: hits give low values
How it was run: as §1

KB-3-1 = test: as above; conditions: Five cell lines viability, CellTiter-Glo ATP luminescence, 48-72 h; max response: hits give low values
How it was run: as §1

NIH3T3 = test: as above; conditions: Five cell lines viability, CellTiter-Glo ATP luminescence, 48-72 h; max response: hits give low values
How it was run: as §1

HACAT [2] = test: qHTS assay to identify novel small-molecules to repurpose for Merkel cell carcinoma treatment (AID 1296009); conditions: MCC and control cell lines, CellTiter-Glo viability, 72 h; at 44.8 µM (top of the series) unless noted
How it was run: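 Cells were treated for 72 hr at 37 degree celsius with compounds in 8- or 11-point dose response. Viability was read by CellTiter-Glo luminescence, normalized to no-cell (cytotoxicity) and DMSO controls.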

Measured: max response
Note: nearly all actives have a fitted effect of over 60% in size.

OC[C@H]1O[C@@H](OCc2ccccc2)[C@H](O[C@@H]2OC[C@@H](O)[C@H](O)[C@H]2O)[C@@H](O)[C@@H]1O
inactive: CRL-7250 | HEK293 0.407% | HaCat [1] | KB-3-1 | NIH3T3 | HACAT [2] inactive [at 17.4 µM]

CC(=O)OCC(Cc1ccccc1)NC(=O)C(Cc1ccccc1)NC(=O)c1ccccc1 (stereo not given)
inactive: CRL-7250 | HEK293 -2.31% | HaCat [1] | KB-3-1 -0.456% | NIH3T3 | HACAT [2] inactive [at 17.4 µM]

Cc1cn(C[C@H](N)C(=O)O)c(=O)n(Cc2ccsc2C(=O)O)c1=O
inactive: CRL-7250 -3.54% | HEK293 -7.52% | HaCat [1] | KB-3-1 | NIH3T3 4.32% | HACAT [2]

CC1(C)Oc2ncnc(N)c2N=C1c1ccc(C2CCC(CC(=O)O)CC2)cc1 (stereo not given)
inactive: CRL-7250 3.48% | HEK293 0.549% | HaCat [1] | KB-3-1 | NIH3T3 0.325% | HACAT [2]

COc1cc(C(O)C2COC(c3ccc(OC4OC(CO)C(O)C(O)C4O)c(OC)c3)C2CO)ccc1O (stereo not given)
inactive: CRL-7250 -6.83% | HEK293 -1.12% | HaCat [1] | KB-3-1 8.83% | NIH3T3 -19.8% | HACAT [2] inactive [at 17.4 µM]

CC(C)C1NC(=O)C(CC2(O)c3ccccc3N3C(=O)C(Cc4ccccc4)NC32)NC1=O (stereo not given)
inactive: CRL-7250 | HEK293 -4.45% | HaCat [1] | KB-3-1 | NIH3T3 | HACAT [2] inactive [at 17.4 µM]

CCC[C@H](N[C@@H](C)C(=O)N1[C@H](C(=O)O)C[C@@H]2CCCC[C@@H]21)C(=O)O
inactive: CRL-7250 -2.24% | HEK293 3.79% | HaCat [1] | KB-3-1 -5.15% | NIH3T3 -10.2% | HACAT [2]

CC1(C)CC[C@]2(C(=O)O[C@@H]3O[C@H](CO)[C@@H](O)[C@H](O)[C@H]3O)CC[C@]3(C)C(=CCC4[C@@]5(C)CC[C@H](O[C@@H]6O[C@H](C(=O)O)[C@@H](O[C@@H]7O[C@H](CO)[C@@H](O)[C@H](O)[C@H]7O)[C@H](O)[C@H]6O)C(C)(C)C5CC[C@]43C)C2C1 (stereo not given in full)
inactive: CRL-7250 -9.08% | HEK293 3.3% | HaCat [1] | KB-3-1 | NIH3T3 3.38% | HACAT [2] inactive [at 9.27 µM]

CC(C)(O)C1CC=C(C(=O)OC[C@H]2O[C@@H](Oc3cc(C(=O)O)cc(O)c3O)[C@H](O)[C@@H](O)[C@@H]2O)CC1 (stereo not given in full)
inactive: CRL-7250 1.76% | HEK293 3.21% | HaCat [1] | KB-3-1 | NIH3T3 | HACAT [2] inactive [at 17.4 µM]

C=C1C(OC(C)=O)[C@@]23CCC4[C@](C)(C(=O)O)CCC[C@@]4(C)[C@]2(O)CC[C@H]1C3 (stereo not given in full)
inactive: CRL-7250 1.93% | HEK293 -3.51% | HaCat [1] | KB-3-1 0.958% | NIH3T3 | HACAT [2]

O=C(O)Cc1cn([C@@H]2O[C@H](CO)[C@@H](O)[C@H](O)[C@H]2O[C@@H]2O[C@H](CO)[C@@H](O)[C@H](O)[C@H]2O)c2ccccc12
inactive: CRL-7250 -3.23% | HEK293 2.13% | HaCat [1] | KB-3-1 4.7% | NIH3T3 | HACAT [2] inactive [at 17.4 µM]

C=C(C)C1CCC2(C(=O)OC3OC(COC4OC(CO)C(O)C(O)C4O)C(OC4OC(C)C(O)C(O)C4O)C(O)C3O)CCC3(C(=O)O)C(CCC4C5(C)CCC(=O)C(C)(C)C5CCC43C)C12 (stereo not given)
inactive: CRL-7250 -1.47% | HEK293 -21.3% | HaCat [1] | KB-3-1 1.44% | NIH3T3 | HACAT [2] inactive [at 9.27 µM]

CC1(C)CC[C@]2(C(=O)O)CC[C@]3(C)C(=CCC4[C@@]5(C)CC[C@H](O)C(C)(C)C5CC[C@]43C)C2C1 (stereo not given in full)
inactive: CRL-7250 | HEK293 -9.46% | HaCat [1] | KB-3-1 2.08% | NIH3T3 -3.2% | HACAT [2] inactive [at 17.4 µM]

C[C@@H]1C[C@@H](O)[C@@]23CO[C@]2(CO)C[C@@H](O)CC3[C@@]12CC(c1ccoc1)OC2=O (stereo not given in full)
inactive: CRL-7250 -3.28% | HEK293 0.731% | HaCat [1] | KB-3-1 | NIH3T3 | HACAT [2]

C/C=C(\C)C(=O)OC[C@H]1O[C@@H](O[C@H]2[C@@H](O[C@H]3O[C@H](CO)[C@@H](O)[C@H](O)[C@H]3O[C@@H]3O[C@H](CO)[C@@H](O)[C@H](O)[C@H]3O)O[C@H](COC(=O)/C(C)=C/C)[C@@H](O)[C@@H]2O)[C@H](O)[C@@H](O)[C@@H]1O
inactive: CRL-7250 | HEK293 -5.43% | HaCat [1] | KB-3-1 -3.26% | NIH3T3 3.7% | HACAT [2] inactive [at 9.27 µM]

C/C=C/C=C/[C@@H]1O[C@](O)([C@H](CC)C(=O)NC/C=C/C=C(\C)[C@@H](OC)[C@@H](C)[C@@H]2O[C@H](/C=C/C=C/C=C(\C)C(=O)c3c(O)ccn(C)c3=O)[C@H](O)[C@@H]2O)[C@H](O)[C@H](O)C1(C)C
inactive: CRL-7250 -0.994% | HEK293 -2.35% | HaCat [1] | KB-3-1 | NIH3T3 2.66% | HACAT [2] inactive [at 9.27 µM]

C/C=C(\C)C(=O)OC1CC2C(CC=C3CC(OC4CC(OC)C(OC5CC(OC)C(OC6CC(OC)C(OC7CC(OC)C(OC8CC(OC)C(OC9OC(CO)C(O)C(O)C9O)C(C)O8)C(C)O7)C(C)O6)C(C)O5)C(C)O4)CCC32C)C2(O)CCC(C(C)=O)C12C (stereo not given)
inactive: CRL-7250 | HEK293 -12.4% | HaCat [1] | KB-3-1 8.92% | NIH3T3 | HACAT [2] inactive [at 9.27 µM]

O=C(O)CC/C=C\C[C@H]1CO[C@@H](c2ccccc2Cl)O[C@H]1c1ccccc1O
inactive: CRL-7250 3.51% | HEK293 -2.35% | HaCat [1] | KB-3-1 3.23% | NIH3T3 | HACAT [2]

O=C(c1ccc(Cl)c([N+](=O)[O-])c1)N1CCN(c2ccccc2F)CC1
inactive: CRL-7250 -5.45% | HEK293 0.0452% | HaCat [1] | KB-3-1 | NIH3T3 | HACAT [2]

CC/C=C\CC1C(CC(=O)O)CCC1OC1OC(CO)C(O)C(O)C1O (stereo not given)
inactive: CRL-7250 | HEK293 0.263% | HaCat [1] | KB-3-1 8.15% | NIH3T3 | HACAT [2]

C/C(=C\C(=O)C[C@@]12C(=O)O[C@]3(C)CC[C@H]1C[C@H]23)C(N)=O
inactive: CRL-7250 -61.5% | HEK293 -18.5% | HaCat [1] | KB-3-1 | NIH3T3 | HACAT [2]

CC1(C)CCC[C@@]2(C)[C@H]1[C@H](O)C=C(CO)[C@]2(O)CO
inactive: CRL-7250 -0.0206% | HEK293 -0.502% | HaCat [1] | KB-3-1 6.19% | NIH3T3 -5.75% | HACAT [2]

Cc1sc(C)c(C(=O)NC2(c3ccc(C(=O)O)cc3)CC2)c1Cc1ccc(C(F)(F)F)cc1
inactive: CRL-7250 -2.74% | HEK293 -5.46% | HaCat [1] | KB-3-1 8.32% | NIH3T3 | HACAT [2]

O=C(O)CC1CCC(c2ccc(NC(=O)c3nnc(Nc4ccc(F)c(F)c4)o3)cc2)CC1 (stereo not given)
inactive: CRL-7250 1.15% | HEK293 1.04% | HaCat [1] | KB-3-1 | NIH3T3 | HACAT [2]

CC1CC(=O)[C@]2(O)C(C(=O)OCCc3ccc(O)c(O)c3)=CO[C@@H](O[C@@H]3O[C@H](CO)[C@@H](O)[C@H](O)[C@H]3O)[C@H]12 (stereo not given in full)
inactive: CRL-7250 4.18% | HEK293 -8.88% | HaCat [1] | KB-3-1 8.6% | NIH3T3 0.72% | HACAT [2] inactive [at 17.4 µM]

Reference: PubChem BioAssay (NCATS)
